Data from PubChem BioAssay (NCI).
This is part of a sample that, as a whole, favours compounds with a hit. Of some 83,000 tested, about 20% had one in any assay.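 Interpretation: 100, growth as untreated; towards 0, rising growth inhibition; 0, no net growth; 0 to -100, cell death. Compounds scoring below 10 were considered active.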 Unmarked numbers belong to inactive results. Activity calls are given as the source filed them.

Key:
Test in all cases: NCI-60 one-dose screen, 48 h (100 = growth as untreated, 0 = no growth, -100 = all killed)
Settings in all cases: 10 µM unless noted
NCI-H23 lung = tested on: NCI-H23 lung
NCI-H226 lung = tested on: NCI-H226 lung
NCI-H322M lung = tested on: NCI-H322M lung
HOP-62 NSCLC = tested on: HOP-62 NSCLC
NCI-H460 lung = tested on: NCI-H460 lung
HOP-92 NSCLC = tested on: HOP-92 NSCLC
NCI-H522 lung = tested on: NCI-H522 lung
A549/ATCC NSCLC = tested on: A549/ATCC NSCLC
786-0 renal = tested on: 786-0 renal
COLO 205 colon = tested on: COLO 205 colon

Compound | growth (NCI-H23 lung) | growth (NCI-H226 lung) | growth (NCI-H322M lung) | growth (HOP-62 NSCLC) | growth (NCI-H460 lung) | growth (HOP-92 NSCLC) | growth (NCI-H522 lung) | growth (A549/ATCC NSCLC) | growth (786-0 renal) | growth (COLO 205 colon)
CCCCCCOC(=O)CC1=C(C)/C(=C/c2[nH]c(-c3ccc[nH]3)cc2OC)N=C1C | -29.3% (active) | -30.6% (active) | 11.2% | -37.8% (active) | -23% (active) | -27.7% (active) | -49.5% (active) | -6.96% (active) | -51.8% (active) | -82.9% (active)
CS(=O)(=O)Cc1cnc(C2OCCO2)s1 | 107% | 96.4% | 100% | 113% | 112% | 82.4% | 88.7% | 94.8% | 104% | 116%
O=C1Nc2ccc(F)cc2/C1=C\c1nc(-c2ccccc2F)n2ccccc12 | 75.9% | 104% | 91.7% | 94.4% | 50.5% | 79.8% | 52.1% | 86.1% | 105% | 93%
CCOC(=O)c1c2c(n3c1NCC3)-c1ccccc1C2=O | 99% | 99.6% | 105% | 102% | 107% | 84% | 36.2% | 101% | 94.3% | 110%
COc1cc2ncnc(Nc3ccc(F)c(Cl)c3)c2cc1OCC(=O)N1CCN(c2ccc(F)cc2)CC1 | 97% | 96.3% | 36.5% | 95.2% | 101% | 87.9% | 72.2% | 79.7% | 79% | 101%
O=C(/C=C\c1ccco1)/C=C/c1ccco1 | 98.6% | 98.6% | 117% | 98.1% | 116% | 107% | 112% | 102% | 110% | 106%
COc1cc(OC)cc(C2C(C#N)=C(N)Oc3c2ccc2ccc(O)cc32)c1 (stereo not given) | 14.9% | 38.2% | 30.9% | 23.3% | 3.85% (active) | 13.4% | 1.5% (active) | 6.38% (active) | 12.7% | -42% (active)
COc1ccc2nc3ccccc3c(NCc3ccccc3)c2c1 | 21.5% | 34.4% | 29.5% | 33.6% | 6.31% (active) | -13.4% (active) | 34.6% | 18.2% | 22.3% | -19.1% (active)
COc1cc(Nc2ncccc2NC(=O)c2cn(Cc3cccc(Oc4ccccc4)c3)nn2)cc(OC)c1 | 83.8% | 83% | 85.5% | 99.7% | 102% | 98.4% | 81% | 86% | 87.2% | 86.5%
N#C/C(=C\c1ccc(-c2ccc(Cl)cc2)o1)c1ccc(Cl)cc1 | 63.2% | 30% | 69.2% | 46.8% | 10.3% | 5.34% (active) | 81% | 35.4% | -0.442% (active) | 77.1%
CC1O[C@@H]2C[C@@](O)([C@H]1O)n1c3ccccc3c3c4c(c5c6ccccc6n2c5c31)C(=O)NC4=O (stereo not given in full) | 33.7% | 37.2% | 62.8% | 13.4% | 11.3% | 121% | 30.7% | 32.3% | 48.8% | 11.2%
Clc1ccc(-c2nc(-c3c[nH]c4ncccc34)cs2)cc1 | 35% [100 µM] | 47.7% [100 µM] | 61.7% [100 µM] | 6.83% [100 µM] (active) | 72.5% [100 µM] | -42.4% [100 µM] (active) | 71.7% [100 µM] | 55.2% [100 µM] | 34.6% [100 µM] | 93.2% [100 µM]
COc1ccc2cc(-c3ccc(-c4ccc(C(=N)N)s4)s3)ccc2c1 | 0.368% (active) | 97% | 22.6% | -8.34% (active) | -59.8% (active) | 65.5% | -46.7% (active) | -18.9% (active) | -53.6% (active) | -4.44% (active)
N#Cc1c(Nc2ccc(F)cc2)n[nH]c1-c1cccs1 | 85.2% | 88.9% | 102% | 110% | 107% | 87.5% | 97.1% | 115% | 98.3% | 128%
Cc1cc2oc(=O)cc(CP(=O)(O)O)c2cc1O | 100% | 102% | 91.2% | 97.3% | 103% | 100% | 93.9% | 99.9% | 105% | 104%
CCOC(=O)C(=Cc1cccc(C#N)c1)C(=O)OCC | 68.4% | 38.1% | 91% | 115% | 95.9% | 63.2% | 16.7% | 75.5% | 86.4% | 47.1%
COc1ccc(-c2ccc(=O)oc2C#Cc2cc(OC)c(OC)c(OC)c2)cc1O | 44.2% | 51.7% | 31.5% | -28.1% (active) | -4.6% (active) | 51.4% | 4.45% (active) | 28.7% | 11.8% | 47.2%
COc1cc2c(c(OC)c1OC)C(=O)CC(c1cccc(NC(=O)c3ccccc3Br)c1)O2 (stereo not given) | 98.4% | 84.8% | 96% | 97.4% | 90.4% | 65.2% | 66.7% | 88.1% | 103% | 116%
Cc1cccc(-n2c(C)nc3ccc(N4CCCNC4=O)cc3c2=O)c1 | 98.5% | 96.5% | 103% | 101% | 112% | 95.1% | 96.4% | 102% | 102% | 105%
COc1ccc(/C=C/C(=O)c2cc3c(N)c(C(=O)Nc4ccc(OC)cc4)sc3nc2C)cc1 | 32.7% | 49.4% | 36.4% | 49.2% | -6.51% (active) | 97.7% | -29.6% (active) | 13.5% | 27.7% | -47.7% (active)
COc1ccc(C2=Nc3c/c(=C\c4c(O)[nH]c5cc(Cl)ccc45)ccc3=N2)cc1 | 68.1% | 84.1% | 91.2% | 77.3% | 93.6% | 77.9% | 46% | 74.9% | 90.8% | 3.61% (active)
CCN1CCN(CC(=O)Nc2nc3ccc(NCc4ccc(Br)cc4)cc3s2)CC1 | 70.4% | 64.6% | 84.9% | 64.8% | 26.3% | 40.9% | 99.5% | 64.5% | 61.3% | -48.9% (active)
Cn1cc(-c2nc(-c3c[nH]c4ccncc34)cs2)c2cc(Br)ccc21 | -64.2% (active) | 0.662% (active) | -93.1% (active) | -69.7% (active) | -71.4% (active) | -91.9% (active) | -70.8% (active) | -70.3% (active) | -78.5% (active) | -71.1% (active)
C[Se]C(=O)CC1=C2C=C(F)C=CC2/C(=C\c2ccc(S(C)=O)cc2)C1C (stereo not given) | 13.5% | 1.21% (active) | 14.1% | -24.3% (active) | -1% (active) | -41.4% (active) | 12.9% | -60.1% (active) | 3.8% (active) | -17.4% (active)
Fc1ccc2c(c1)c(-c1nc(-c3c[nH]c4ncccc34)cs1)cn2CCCN1CCOCC1 | 76% | 59.3% | 80.9% | 49.9% | 37.8% | 23.5% | 41.3% | 42.6% | 57.3% | 18.1%
C=CCN=C(N)SCCCCCCSC(N)=NCC=C | 105% | 97.1% | 103% | 75.1% | 102% | 63.3% | 64.4% | 86.8% | 92.2% | 86.4%
